Compound activity from PubChem.
CHT PAM – allosterically activates the human high affinity choline transporter; Q9GZV3; CHT-expressing cells, membrane potential dye, choline EC20; hits give high values; LV-AA mutant CHT in HEK293 cells; B-score at 10 µM; 0.49% of 310,000 active;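 active means initial fluorescence not abnormally high and integrated response B-score, plate-corrected, over 3 SD above library mean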
Target sequence (Q9GZV3 whole entry, looked up): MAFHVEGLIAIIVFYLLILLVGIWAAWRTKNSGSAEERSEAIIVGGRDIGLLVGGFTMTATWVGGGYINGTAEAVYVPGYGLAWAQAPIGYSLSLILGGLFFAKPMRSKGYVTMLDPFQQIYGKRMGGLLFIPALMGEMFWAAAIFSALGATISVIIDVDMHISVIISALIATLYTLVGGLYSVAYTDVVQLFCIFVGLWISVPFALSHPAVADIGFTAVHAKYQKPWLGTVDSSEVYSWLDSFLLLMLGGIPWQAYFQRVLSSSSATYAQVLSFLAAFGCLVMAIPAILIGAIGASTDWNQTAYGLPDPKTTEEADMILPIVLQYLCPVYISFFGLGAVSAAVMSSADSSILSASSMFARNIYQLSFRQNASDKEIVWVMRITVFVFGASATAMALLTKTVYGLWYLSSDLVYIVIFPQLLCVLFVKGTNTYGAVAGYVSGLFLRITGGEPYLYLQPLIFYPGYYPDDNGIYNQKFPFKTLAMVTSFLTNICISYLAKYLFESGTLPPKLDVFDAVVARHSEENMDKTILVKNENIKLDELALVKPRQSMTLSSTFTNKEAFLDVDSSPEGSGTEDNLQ
Kir21 block – Kir2.1 (mouse) channel inhibition; P35561; HEK293-Kir2.1, FluxOR thallium flux fluorescence; hits give low values; B-score at 10 µM; 0.85% of 310,000 active;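 active means fluorescence ratio B-score at or below minus 3 SD of library scores, with starting-brightness B-score within 2 SD, cut at about -4.2 in these data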;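 further: channel flux triggered by added potassium and thallium sulfate stimulus; B-score of peak minus minimum fluorescence over baseline after thallium stimulus; more negative B-score means stronger Kir2.1 block with less thallium influx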
CHT block – inhibitors of human choline transporter CHT; B-score at 10 µM; 0.86% of 310,000 active; Q9GZV3; AID 488975; CHT-expressing cells, membrane potential dye, choline response; hits give low values;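 active means B-score over 3 SD under the library average, and starting fluorescence ratio not unusually high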;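 further: choline stimulus applied at its EC90 after an EC20 pre-addition; B-score computed on integrated fluorescence ratio after choline addition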
TAG inh – triacylglycerol accumulation inhibition | AID 651582 | 0.66% of 230,000 active | inhibition, % at 12.5 µM | H9c2 cells, Nile Red lipid (TAG) fluorescence; cells loaded with 200 µM oleic acid;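 active means pattern-corrected inhibition of lipid staining of at least 50% with the nuclear-stain viability signal not falling by more than 50%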
CHT activ conf – human CHT activation, confirmatory screen | shares compounds with CHT PAM | CHT-expressing cells, membrane potential dye fluorescence (FDSS); % of choline EC20–EC90 response window; HEK293 expressing CHT LV-AA mutant; choline added at its EC20 | activation, % at 10 µM | 91% of 2,500 active | AID 504833;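 active means primary screen active, with duplicate mean activation above negative control mean plus 3 SD, cut at about 11% in these data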
HEK293 MP dye – CHT activator counter-screen hit in parental HEK293 cells | shares compounds with CHT PAM | membrane potential dye fluorescence (FDSS); measured after EC20 choline addition | ratio readout change at 10 µM, hits read low | 62% of 2,500 active;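 active means duplicate-averaged ratio beyond 3 SD from buffer wells, up or down, though filed actives are nearly all decreases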
Hits are given with their value; i = inactive; nt = not tested or not shown. In the library only some 2% were active in any assay of this set; here they are far more common.

SMILES	CHT PAM	Kir21 block	CHT block	TAG inh	CHT activ conf	HEK293 MP dye
COC(=O)/C(=N/Nc1ccc(C)cc1)N1CCCc2ccccc21	8.11	i	i	nt	i	i
CCOc1ccc(NC2=C(OC)C(=O)c3ccccc3C2=O)cc1	i	i	i	nt	13.6	-66.6
COc1ccc(-c2nnc3ccc(SCC(N)=O)nn23)cc1OC	i	i	i	nt	31.0	-30.6
Cc1ccc(N/C(N)=N/c2nc(CSc3nnc(C)s3)cc(=O)[nH]2)c(C)c1	6.88	i	i	i	23.8	i
C=CCn1c(SC(C)C(=O)NCCC2=CCCCC2)nc2ccccc2c1=O (configuration not stated)	i	i	i	i	27.4	i
CCc1nnc(N2C(=O)c3ccc(Oc4ccc([N+](=O)[O-])cc4)cc3C2=O)s1	i	i	i	nt	nt	nt
O=C(NC1CCN(Cc2ccccc2)CC1)c1cc(-c2ccccn2)nc2ccccc12	7.77	i	i	i	47.8	-58.6
COc1ccc(NS(=O)(=O)c2cccs2)cn1	i	i	i	i	nt	nt
C(=NN=C(NN=Cc1cccs1)NN=Cc1cccs1)c1cccs1	nt	nt	nt	i	nt	nt
CCOC(=O)N1CCN(C(=O)c2ccc(N(Cc3ccc(Cl)cc3)S(C)(=O)=O)cc2)CC1	8.8	i	i	nt	i	i
CCN(CC)S(=O)(=O)c1ccc(OCCNS(C)(=O)=O)cc1	i	i	i	nt	nt	nt
COc1ccc(OC)c(S(=O)(=O)Nc2ccccc2C)c1	i	i	i	nt	nt	nt
c1ccc2c(c1)CCN(C1CCCCC1)C2	i	i	i	i	nt	nt
O=S(=O)(Nc1nc2ccccc2nc1NCc1ccco1)c1ccccc1	i	i	i	nt	nt	nt
Cc1ccc(N(C)S(=O)(=O)c2cccc(C(=O)NCC(c3ccco3)N3CCCC3)c2)cc1 (configuration not stated)	nt	nt	nt	i	nt	nt
COCCNC(=O)COc1cc(=O)n(C)c2ccccc12	i	i	i	i	nt	nt
CCCCN(CC(=O)Nc1c(C)cccc1CC)C(=O)SCC	9.1	i	i	nt	12.6	i
O=C(CSc1nnc(CNC(=O)c2ccccc2)o1)Nc1nccs1	i	i	i	i	nt	nt
Cn1nnnc1Sc1ncnc2scc(-c3ccc(F)cc3)c12	i	i	i	i	nt	nt
CCc1cccc(C)c1NC(=O)CN(C)Cc1ccc(Br)cc1	i	i	i	i	23.9	i
CC1(Cc2ccccc2Cl)C(=O)Nc2c(Cl)cccc21 (configuration not stated)	nt	nt	nt	i	nt	nt
c1ccc(-c2nc(NCc3ccco3)c3ccccc3n2)nc1	7.02	i	i	i	41.7	-46.3
COC(=O)/C(=N/Nc1ccccc1)N1CCCc2ccccc21	i	i	i	nt	nt	nt
CCn1c(=N)n(CC(=O)c2ccc(Cl)c(Cl)c2)c2ccccc21	i	i	i	nt	nt	nt
O=C(OCn1ncc(Br)c(Br)c1=O)c1c(F)cccc1F	i	i	i	nt	nt	nt
SMILES	CHT PAM	Kir21 block	CHT block	TAG inh	CHT activ conf	HEK293 MP dye
Nc1nonc1C(=O)N/N=C/c1cc2c(cc1[N+](=O)[O-])OCO2	i	i	i	nt	nt	nt
COc1ccc(CCn2c(SCCN3CCCCC3)nc3ccccc3c2=O)cc1OC	7.4	i	i	nt	56	-60
Cc1ccc(NC2=CC(=O)C(=O)c3ccccc32)cc1	i	i	i	nt	nt	nt
CCCCCOc1ccc(C(O)C(CN2CCOCC2)c2ccccc2)cc1 (configuration not stated)	i	i	i	i	nt	nt
N=C1C(c2ccc(Br)cc2)=C(O)C2CCc3ccccc3N12 (configuration not stated)	12.9	nt	i	nt	55.0	-66.6
CCn1cnc2scc(-c3ccccc3)c2c1=O	i	i	i	i	nt	nt
CC1(C)CC(N2CCN(c3ccccc3)CC2)=CC(=[N+]2CCCC2)C1	i	i	i	nt	41	i
Cc1[nH]n(-c2ccccc2)c(=O)c1CCO	i	i	i	i	nt	nt
Cc1ccc(C)c(CN2C(=O)CSc3ccc(C(=O)NCC(C)CN4CCC(C)CC4)cc32)c1 (configuration not stated)	6.81	i	i	nt	39.6	-33.8
O=c1cc(-c2ccncc2)oc2ccccc12	i	i	i	i	45.8	-48.5
O=C(Cc1cccs1)N(Cc1ccco1)C1(C(=O)NC2CCCCC2)CCCCC1	i	i	i	i	55.0	i
CCN1CCN(C(=O)C(=O)c2cn(CC(=O)N(CC)CC)c3ccccc23)CC1	i	i	i	i	44.4	i
Cc1ccccc1Nc1c(-c2ccc(N3CCOCC3)cc2)nc2cnccn12	9.39	i	i	i	29.1	-54.8
CC(=O)N=c1c(C#N)cc2c(=O)n3cccc(C)c3nc2n1CCCOC(C)C	i	i	i	i	44.0	-44.8
CCCCOC(=O)N1CCOCCOCCOCC1	i	-4.7	i	i	16.8	i
CC(NC(=O)CN(C)Cc1ccc(Br)cc1)c1ccccc1 (configuration not stated)	7.97	i	i	nt	16.6	i
COc1ccccc1-c1c(NC(=O)c2ccco2)n(C)c2ccccc2c1=O	i	i	i	nt	nt	nt
CCOC(=O)C1CCN(C(=O)CCc2nnc3ccc(N4CCN(C)CC4)nn23)CC1	8.11	i	i	nt	72.7	-71.8
CC1(C)CC(N2CCCC2)=CC(=[N+]2CCCCCC2)C1	8.6	i	i	i	54	i
COC1=C(Nc2ccc(O)cc2)C(=O)c2ccccc2C1=O	i	i	i	nt	29.0	-78.1
COC(=O)CN1C(=O)[C@@H]2[C@H](C1=O)[C@@H]1CC(C(=O)OC)=C[C@@H](C(=O)OC)[C@@H]3C1=C(C(=O)[C@@]3(C)NC(=O)c1ccccc1)[C@@H]2C	i	i	i	i	nt	nt
Cc1cc(C)c2cc3c(N)c(C(=O)N4CCc5ccccc5C4)sc3nc2c1	6.35	i	i	nt	i	i
Cc1cc(NCCCn2ccnc2)n2nc(-c3ccc(F)cc3)cc2n1	8.02	i	i	nt	41.5	-71.2
CCOc1ccc(-n2c(-c3ccc(OC)cc3)c[n+]3c2CCCCC3)cc1	6.37	i	i	i	40.9	i
CC1(C(=O)NS(=O)(=O)c2cccc(C#N)c2)CCN1C(=O)CC1CC1 (configuration not stated)	nt	nt	nt	i	nt	nt
SMILES	CHT PAM	Kir21 block	CHT block	TAG inh	CHT activ conf	HEK293 MP dye
CCOC(=O)[C@@H]1[C@H]2COc3ccc(Br)cc3[C@@H]2N2C(=O)N(c3ccccc3)C(=O)[C@@]12C	8.68	i	i	i	20.5	i
Cc1ccccc1OCCNCC(C)O (configuration not stated)	i	i	i	i	nt	nt
O=C(Cc1ccccc1)N/N=C/c1ccc(-c2ccc([N+](=O)[O-])cc2)o1	i	i	i	nt	nt	nt
Oc1ccccc1Nc1nc(NCc2ccccc2)c2ccccc2n1	i	i	i	i	nt	nt
COc1ccc(-c2nnc3ccc(SCC(=O)N4CCCCC4)nn23)cc1OC	i	i	i	i	19.7	i
COc1cccc(N2[C@@H](CC(=O)O)c3cc(C(F)(F)F)ccc3S2(=O)=O)c1	i	i	i	i	nt	nt
Cn1c(C(=O)NC2CC2)cc2c(=O)n(C)c3ccccc3c21	i	i	i	nt	36.3	-29.6
